# According to PubChem BioAssay (NCATS):
# Unmarked numbers belong to inactive results. Records with an inconclusive call do not appear. Entries that show only a call come without a potency. Activity calls are given as the source filed them. Unless noted, calls follow the shape of the dose curve; as a rule, active = well fitted curve in the direction sought with a large enough effect; inconclusive = small, poorly fitted or top-dose-only effect, or another doubt; inactive = no such curve, though single readings can be large; an effect the other way counts as inactive or inconclusive.
# What was measured:
# [1] = AP1 Signaling Pathway (AID 357; active = well fitted curve in either direction with a large enough effect, not every such curve was filed as active;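 also: ME-180 reporter cells stimulated with EGF at its EC50 level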); conditions: ME-180 AP-1-bla reporter, EGF-induced, beta-lactamase ratio, 5 h; at 7.69 µM (top of the series) unless noted
# How it was run: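 Beta-lactamase reporter under AP-1 response element, ME-180 background. Stimulus: EC50 EGF. Compound exposure 5 h, 37 °C. Detection: CCF4, 2.5 h RT, 460/530 nm. Values: AC50 from titration.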
# [2] = target: Cytochrome P450 1A2 (Homo sapiens) (UniProt P05177); assay: p450-cyp1a2 (AID 410; calls by dose curve; also: potency is read from the fitted curve at half-maximal effect)
# Cytochrome P450 1A2 (Homo sapiens), sequence (P05177 whole entry, looked up): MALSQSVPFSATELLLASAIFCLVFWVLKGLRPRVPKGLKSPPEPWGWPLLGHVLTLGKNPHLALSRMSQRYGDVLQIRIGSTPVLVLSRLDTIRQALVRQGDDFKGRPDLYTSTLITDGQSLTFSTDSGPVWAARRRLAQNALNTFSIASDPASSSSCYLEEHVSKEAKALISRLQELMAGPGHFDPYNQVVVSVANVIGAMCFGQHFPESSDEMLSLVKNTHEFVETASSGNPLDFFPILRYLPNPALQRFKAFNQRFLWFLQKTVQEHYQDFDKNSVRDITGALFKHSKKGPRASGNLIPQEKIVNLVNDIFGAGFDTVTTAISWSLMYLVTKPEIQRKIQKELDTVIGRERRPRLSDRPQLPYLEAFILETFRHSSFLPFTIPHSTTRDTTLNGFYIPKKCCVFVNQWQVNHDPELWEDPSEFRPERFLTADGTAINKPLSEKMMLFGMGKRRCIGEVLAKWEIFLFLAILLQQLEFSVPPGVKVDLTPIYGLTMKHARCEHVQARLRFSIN
# How it was run: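 Inhibition was calculated relative to 57 uM furafylline (full inhibition). The reaction used human CYP1A2 at 20nM with Luciferin-ME at its Km, 100uM, driven by an NADPH-regenerating system for 60 min at room temperature.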
# [3] = NFAT Signaling Pathway (AID 444; active = well fitted curve in either direction with a large enough effect, not every such curve was filed as active;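 also: carbachol stimulus at about its EC50 of 1 µM final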); conditions: Jurkat NFAT-bla M1, carbachol, beta-lactamase ratio, 5 h; at 7.69 µM (top of the series) unless noted
# How it was run: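 Read-out: CCF4 FRET ratio (460 nm/530 nm) after 1 h RT dye loading, used for %activity and AC50 from titration series. Cells: Jurkat NFAT-β-lactamase/M1 line, treated with compound plus 1 uM carbachol for 5 h, 37 °C.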
# [4] = Stat Signaling Pathway (AID 446; active = well fitted curve in either direction with a large enough effect, not every such curve was filed as active;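 also: ME-180 cervical cancer cells given 40 pM IL-6 alongside compound; SIE-controlled beta-lactamase reporter measured as 460/530 nm FRET emission ratio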); conditions: ME-180 SIE beta-lactamase reporter, IL-6 stimulated, 5 h; at 7.69 µM (top of the series) unless noted
# How it was run: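 Screening format detects activators and inhibitors alike: ME-180 SIE-bla cells stimulated at 40 pM IL-6 for 5 hrs with compound, then dual-emission beta-lactamase read at 405 nm excitation.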
# [5] = target: Glucocorticoid receptor (Homo sapiens) (UniProt P04150); assay: GR-GFP Redistribution (AID 450;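 active = compounds whose dose series gives a full or clear partial fitted curve of increased nuclear translocation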; also: potency is read from the fitted curve at half-maximal effect); conditions: U2OS GR-GFP nuclear translocation, laser cytometry, 2 h
# Glucocorticoid receptor (Homo sapiens), sequence (P04150 whole entry, looked up, the tested form may be a part): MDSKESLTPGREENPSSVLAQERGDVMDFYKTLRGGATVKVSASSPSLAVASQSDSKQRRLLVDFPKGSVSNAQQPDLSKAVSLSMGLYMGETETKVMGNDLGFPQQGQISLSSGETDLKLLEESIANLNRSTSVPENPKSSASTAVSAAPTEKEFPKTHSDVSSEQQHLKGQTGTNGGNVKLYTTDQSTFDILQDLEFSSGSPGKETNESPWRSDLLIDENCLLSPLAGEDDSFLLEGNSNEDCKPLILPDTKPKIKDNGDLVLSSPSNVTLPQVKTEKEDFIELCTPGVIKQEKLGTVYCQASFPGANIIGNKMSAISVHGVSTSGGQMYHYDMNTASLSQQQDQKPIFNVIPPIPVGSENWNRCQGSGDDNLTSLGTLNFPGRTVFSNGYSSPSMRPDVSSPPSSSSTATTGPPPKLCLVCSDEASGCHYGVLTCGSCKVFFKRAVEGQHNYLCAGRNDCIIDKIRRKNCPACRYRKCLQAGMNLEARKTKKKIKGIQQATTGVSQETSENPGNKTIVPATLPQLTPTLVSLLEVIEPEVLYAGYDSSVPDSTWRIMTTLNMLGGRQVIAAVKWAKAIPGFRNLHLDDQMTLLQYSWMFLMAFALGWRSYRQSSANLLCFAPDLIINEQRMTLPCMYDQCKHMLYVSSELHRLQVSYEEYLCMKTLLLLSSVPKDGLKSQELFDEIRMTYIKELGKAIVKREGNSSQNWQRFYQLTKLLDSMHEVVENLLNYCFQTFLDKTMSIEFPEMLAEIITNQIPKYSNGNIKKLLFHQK
# [6] = target: Glucocorticoid receptor (Homo sapiens) (UniProt P04150); assay: GR-EFC Redistribution (AID 451; calls by dose curve; also: potency is read from the fitted curve at half-maximal effect); conditions: CHO-K1 GR-EFC translocation, beta-gal luminescence, 2 h
# How it was run: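 Translocation of GR-ED fusion to nuclear EA restores b-gal, read by luminescence after 1 h room-temperature detection. Engineered CHO-K1 biosensor cells, 1,000/well, exposed 2 h at 37 C to titrations up to 46 uM final.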
# [7] = target: Mitogen-activated protein kinase 10 (Mus musculus) (UniProt Q61831); assay: JNK3 AlphaScreen Assay (AID 530; active = well fitted curve in either direction with a large enough effect, not every such curve was filed as active;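 also: kinase came from lysate of stimulated human HepG2 cells; signal reports phosphorylation of biotinylated GST-cJun 1-79 at Ser73 with 10 µM ATP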)
# How it was run: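 Room-temperature AlphaScreen kinase assay; pre-activated HepG2 lysate as JNK3 source, biotin-GST-cJun(1-79) substrate, 10 uM ATP, compound 15 min preincubation.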
# [8] = target: 3',5'-cyclic-AMP phosphodiesterase 4B (Homo sapiens) (UniProt Q07343); assay: qHTS Assay for Inhibitors of PDE-IV (AID 607; active = well fitted activation curve with a large enough effect in the main read-out, with a control signal flat, not every such curve was filed as active)
# 3',5'-cyclic-AMP phosphodiesterase 4B (Homo sapiens), sequence (Q07343 whole entry, looked up): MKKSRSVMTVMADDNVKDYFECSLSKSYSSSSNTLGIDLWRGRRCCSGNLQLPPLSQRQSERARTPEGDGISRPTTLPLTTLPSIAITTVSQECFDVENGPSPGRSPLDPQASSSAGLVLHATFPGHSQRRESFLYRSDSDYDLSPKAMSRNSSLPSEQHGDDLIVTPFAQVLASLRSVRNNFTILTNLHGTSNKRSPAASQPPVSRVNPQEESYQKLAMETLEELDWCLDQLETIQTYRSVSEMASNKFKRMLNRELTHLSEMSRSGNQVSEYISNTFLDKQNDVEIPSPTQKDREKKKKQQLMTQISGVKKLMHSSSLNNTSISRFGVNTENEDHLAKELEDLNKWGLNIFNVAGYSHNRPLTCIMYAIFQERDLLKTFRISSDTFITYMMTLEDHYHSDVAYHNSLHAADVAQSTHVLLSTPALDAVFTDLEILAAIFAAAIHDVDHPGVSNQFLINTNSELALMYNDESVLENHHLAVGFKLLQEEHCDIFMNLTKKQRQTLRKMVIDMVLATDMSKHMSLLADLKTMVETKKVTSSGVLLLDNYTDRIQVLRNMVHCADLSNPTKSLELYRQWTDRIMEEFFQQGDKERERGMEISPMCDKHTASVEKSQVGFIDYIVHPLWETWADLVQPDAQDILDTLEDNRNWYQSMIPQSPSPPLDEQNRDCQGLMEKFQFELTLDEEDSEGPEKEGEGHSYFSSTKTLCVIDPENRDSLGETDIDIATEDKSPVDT
# How it was run: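 The readout is membrane depolarisation from a cAMP-sensing CNG channel, detected with a potential dye at ex 535/em 590. Cells were HEK293-derived (endogenous PDE-IV) at 1000 cells/well, titrated up to 22.9 uM final.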
# [9] = target: Guanine nucleotide-binding protein G(i) subunit alpha-1 (Homo sapiens) (UniProt P63096); assay: qHTS Assay for Inhibitors of RGS12 GoLoco Motif Activity (Green Fluorophore) (AID 879);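 also: negative values mean loss of peptide binding seen as reduced polarization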
# Guanine nucleotide-binding protein G(i) subunit alpha-1 (Homo sapiens), sequence (P63096 whole entry, looked up): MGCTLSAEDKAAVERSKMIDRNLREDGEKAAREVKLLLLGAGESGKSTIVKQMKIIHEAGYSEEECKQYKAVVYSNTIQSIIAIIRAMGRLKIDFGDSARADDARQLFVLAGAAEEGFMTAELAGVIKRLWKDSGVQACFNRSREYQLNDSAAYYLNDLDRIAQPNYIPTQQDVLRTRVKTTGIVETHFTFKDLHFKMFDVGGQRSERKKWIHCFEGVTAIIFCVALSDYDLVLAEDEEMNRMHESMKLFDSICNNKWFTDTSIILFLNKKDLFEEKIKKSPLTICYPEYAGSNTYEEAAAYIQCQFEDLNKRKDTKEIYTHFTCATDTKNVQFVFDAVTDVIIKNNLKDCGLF
# How it was run: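 Fluorescence polarization assay: 50 nM Gαi1 with 10 nM FITC-labeled RGS12 GoLoco peptide in 10 mM Tris pH 7.5, 150 mM NaCl, 0.1 mM GDP, 0.05% NP40, 10 min at room temperature with compound.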
# [10] = target: Cytochrome P450 2C19 (Homo sapiens) (UniProt P33261); assay: qHTS Assay for Inhibitors and Substrates of Cytochrome P450 2C19 (AID 899); also: nearly all actives have a fitted effect of over 60% in size
# Cytochrome P450 2C19 (Homo sapiens), sequence (P33261 whole entry, looked up): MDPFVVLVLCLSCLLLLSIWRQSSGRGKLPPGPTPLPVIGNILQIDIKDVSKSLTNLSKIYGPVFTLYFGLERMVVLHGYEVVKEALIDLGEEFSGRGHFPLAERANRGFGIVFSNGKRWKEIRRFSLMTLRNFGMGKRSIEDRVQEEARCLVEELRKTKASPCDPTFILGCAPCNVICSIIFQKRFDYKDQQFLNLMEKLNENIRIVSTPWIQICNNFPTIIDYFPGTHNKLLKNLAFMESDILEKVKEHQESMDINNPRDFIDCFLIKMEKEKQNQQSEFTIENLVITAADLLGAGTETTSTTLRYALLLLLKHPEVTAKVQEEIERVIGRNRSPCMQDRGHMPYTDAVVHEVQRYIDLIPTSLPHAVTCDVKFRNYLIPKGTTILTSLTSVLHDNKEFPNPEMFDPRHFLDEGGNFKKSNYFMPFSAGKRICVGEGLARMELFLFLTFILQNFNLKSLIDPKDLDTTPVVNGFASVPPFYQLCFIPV
# How it was run: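 5nM enzyme + 10uM Luciferin-H EGE (=KM), 50mM KPO4; cpd pin-transferred, 10 min 37C; NADPH regen, 60 min 37C; stopped w/ luciferin detection reagent, 20 min; luminescence. Normalized to 57uM ketoconazole (AC100).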
# [11] = qHTS Assay for Identification of Small Molecule Agonists for Thrombopoietin (TPO) Signaling Pathway (AID 917)
# How it was run: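 We measured Glycoprotein IIb promoter–luciferase output in IL-3-starved Ba/F3 murine cells expressing the human TPO receptor after 24 hrs at 37 C with compounds and 26 pM TPO.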
# [12] = target: Muscarinic acetylcholine receptor M1 (Rattus norvegicus) (UniProt P08482); assay: qHTS Assay for Antagonists of Acetylcholine Muscarinic M1 Receptor: Measurement of IP-One Response (AID 944); also: nearly all actives have a fitted effect of over 75% in size
# Muscarinic acetylcholine receptor M1 (Rattus norvegicus), sequence (P08482 whole entry, looked up): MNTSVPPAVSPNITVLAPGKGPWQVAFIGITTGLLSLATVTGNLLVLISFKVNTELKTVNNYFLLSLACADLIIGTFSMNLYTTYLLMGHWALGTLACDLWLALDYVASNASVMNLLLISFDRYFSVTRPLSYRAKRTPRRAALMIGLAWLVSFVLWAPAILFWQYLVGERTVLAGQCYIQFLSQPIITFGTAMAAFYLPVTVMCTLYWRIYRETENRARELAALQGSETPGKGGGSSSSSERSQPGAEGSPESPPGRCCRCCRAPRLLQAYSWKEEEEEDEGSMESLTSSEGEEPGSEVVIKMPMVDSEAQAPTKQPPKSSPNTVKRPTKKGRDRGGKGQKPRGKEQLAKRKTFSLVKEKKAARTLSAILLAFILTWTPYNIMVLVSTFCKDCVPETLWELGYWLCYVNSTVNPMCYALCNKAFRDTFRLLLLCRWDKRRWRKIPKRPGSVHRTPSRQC
# How it was run: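 Steps: plate transfected CHO-M1 cells overnight; add test compound, 10 min; add carbachol (200 nM, EC80) in stimulation buffer with LiCl; incubate 30 min; add labelled IP1 tracer and anti-IP1 antibody in lysis buffer; read HTRF after 10 min.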
# [13] = target: Pyruvate kinase PKM (Homo sapiens) (UniProt P14618); assay: qHTS Assay for Activators of Human Muscle Pyruvate Kinase (AID 954; active = well fitted curve in the direction sought with a large enough effect, not every such curve was filed as active)
# Pyruvate kinase PKM (Homo sapiens), sequence (P14618 whole entry, looked up): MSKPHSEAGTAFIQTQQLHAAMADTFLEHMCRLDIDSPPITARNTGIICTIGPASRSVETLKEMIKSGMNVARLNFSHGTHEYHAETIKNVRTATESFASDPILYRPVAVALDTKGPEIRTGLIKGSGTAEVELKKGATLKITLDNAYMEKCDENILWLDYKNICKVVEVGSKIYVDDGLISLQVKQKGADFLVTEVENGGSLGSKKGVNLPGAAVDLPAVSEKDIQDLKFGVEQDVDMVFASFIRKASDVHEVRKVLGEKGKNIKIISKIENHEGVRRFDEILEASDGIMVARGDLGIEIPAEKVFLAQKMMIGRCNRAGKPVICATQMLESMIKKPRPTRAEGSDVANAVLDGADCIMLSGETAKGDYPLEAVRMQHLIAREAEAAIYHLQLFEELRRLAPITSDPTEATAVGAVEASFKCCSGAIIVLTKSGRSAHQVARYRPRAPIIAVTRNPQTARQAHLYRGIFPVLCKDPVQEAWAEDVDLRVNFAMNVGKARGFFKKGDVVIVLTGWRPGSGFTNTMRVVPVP
# How it was run: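 Reaction: 0.1 nM purified PKM2 with 0.5 mM phosphoenolpyruvate and 0.1 mM ADP, room temperature, 1 h. Readout: luciferase-based ATP luminescence after stop reagent. Activators judged against a 0.3 nM enzyme column.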
# [14] = target: Alpha-galactosidase A (Homo sapiens) (UniProt P06280); assay: Counterscreen for Glucocerebrosidase Inhibitors: qHTS Assay for Human alpha-Galactosidase at pH 4.5 (AID 992)
# Alpha-galactosidase A (Homo sapiens), sequence (P06280 whole entry, looked up): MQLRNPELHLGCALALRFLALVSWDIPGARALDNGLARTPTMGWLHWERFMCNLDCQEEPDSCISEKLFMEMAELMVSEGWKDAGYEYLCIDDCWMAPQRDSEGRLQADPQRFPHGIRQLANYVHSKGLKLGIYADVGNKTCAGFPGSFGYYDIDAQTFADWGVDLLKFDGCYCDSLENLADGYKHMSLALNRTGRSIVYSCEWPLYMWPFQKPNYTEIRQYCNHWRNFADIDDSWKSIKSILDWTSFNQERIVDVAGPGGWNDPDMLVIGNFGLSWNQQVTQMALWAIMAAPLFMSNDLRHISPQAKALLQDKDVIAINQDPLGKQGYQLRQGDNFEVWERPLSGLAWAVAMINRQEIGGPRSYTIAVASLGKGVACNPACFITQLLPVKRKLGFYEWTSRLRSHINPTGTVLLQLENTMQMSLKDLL
# How it was run: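 Concentration-response curves (0.7 nM to 77 uM final) were modeled with the Hill equation to give AC50. Reactions: 2 nM enzyme, 80 uM fluorogenic alpha-galactoside, pH 4.5 citric acid buffer, 20 min, room temperature.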
# [15] = qHTS Assay for Identification of Small Molecule Antagonists for NFkB Signaling Pathway (AID 895; active = well fitted inhibition curve with a large enough effect in the signal ratio, with a control signal flat, not every such curve was filed as active; the % refers to the signal ratio)
# How it was run: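 Beta-lactamase reporter read-out (460 and 530 nm emission ratio, 405 nm excitation, 2 hrs substrate loading RT) after 5 hr stimulation with 10 pM TNF alpha in compound-treated NFkB-bla ME-180 cells in low-serum medium.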
# [16] = target: Pyruvate kinase (Leishmania mexicana) (UniProt Q27686); assay: qHTS Validation Assay for Inhibitors of Leishmania Mexicana Pyruvate Kinase (AID 945)
# Pyruvate kinase (Leishmania mexicana), sequence (Q27686 2-499 E452W): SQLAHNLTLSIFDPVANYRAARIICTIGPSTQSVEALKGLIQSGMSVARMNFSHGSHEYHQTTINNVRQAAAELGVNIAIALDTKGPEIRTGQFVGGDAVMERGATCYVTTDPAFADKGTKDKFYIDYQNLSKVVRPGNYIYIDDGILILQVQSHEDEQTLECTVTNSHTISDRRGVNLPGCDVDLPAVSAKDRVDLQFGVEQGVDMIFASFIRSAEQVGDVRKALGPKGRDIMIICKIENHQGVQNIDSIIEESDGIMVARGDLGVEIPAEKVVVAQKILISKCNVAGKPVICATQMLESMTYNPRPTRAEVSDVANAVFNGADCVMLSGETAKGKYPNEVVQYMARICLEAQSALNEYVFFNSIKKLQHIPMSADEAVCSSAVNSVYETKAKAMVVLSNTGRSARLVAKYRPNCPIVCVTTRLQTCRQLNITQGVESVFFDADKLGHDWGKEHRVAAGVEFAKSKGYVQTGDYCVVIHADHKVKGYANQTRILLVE
# How it was run: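 Substrate mix (0.5 mM PEP, 0.1 mM ADP, 7 mM MgCl2, 50 mM KCl, pH 7.2 imidazole) received compound by pin tool, then 0.2 nM LmPYK E451W. After 1 h at room temperature, PKLight was added and luminescence measured.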
# [17] = target: alpha-glucosidase (Oryza sativa, rice) (UniProt Q653V4); assay: Counterscreen for Glucocerebrosidase Inhibitors: qHTS Assay for Rice alpha-Glucosidase at pH 5.0 (AID 997)
# How it was run: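 Rice alpha-glucosidase (4 nM final) with 400 uM 4-methylumbelliferyl-alpha-D-glucopyranoside in citrate buffer pH 5.0, 20 min at room temperature, stopped at pH 10; fluorescence 365/440 nm, compounds 0.7 nM–77 uM, AC50 from Hill fits.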
# [18] = target: Muscarinic acetylcholine receptor M1 (Rattus norvegicus) (UniProt P08482); assay: qHTS Assay for Antagonists of Acetylcholine Muscarinic M1 Receptor: Kinetic Measurement of Intracellular Calcium Response (AID 943);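 also: Fluo-4 calcium signal as peak divided by basal fluorescence over 4 min; nearly all actives have a fitted effect of over 75% in size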
# How it was run: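 Intracellular calcium flux, recorded with Fluo-4 in a kinetic plate reader, served as signal; the response to carbachol at EC80 (100 nM final) was taken as maximal over minimal fluorescence after a 10 min compound pre-incubation in rat M1-CHO cells.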
# [19] = target: Cytochrome P450 3A4 (Homo sapiens) (UniProt P08684); assay: qHTS Assay for Activators of Cytochrome P450 3A4 (AID 885); also: nearly all actives have a fitted effect of over 65% in size
# How it was run: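 Steps: enzyme/substrate mix dispensed; compound added, 10 min RT; NADPH regeneration solution added, 60 min RT; luciferin detection buffer stops reaction; 20 min later luminescence measured.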
# [20] = target: Cytochrome P450 2D6 (Homo sapiens) (UniProt P10635); assay: qHTS Assay for Inhibitors and Substrates of Cytochrome P450 2D6 (AID 891);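 also: luciferin methyl ether substrate demethylated by CYP2D6 with NADPH regeneration; nearly all actives have a fitted effect of over 60% in size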
# How it was run: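 Human CYP2D6 (5 nM) with 30 uM Luciferin-ME EGE (at Km) in 100 mM KPO4, compound preincubated 10 min, then NADPH regeneration system for 60 min at room temperature. Luciferin read by luminescence; normalized to 1.43 uM quinidine.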
Compound,"activity change, negative = inhibition [1]",Potency [2],"activity change, negative = inhibition [3]","activity, negative = inhibition [4]",Potency [5],Potency [6],Potency [7],Potency [8],outcome [9],Potency [10],outcome [11],Potency [12],outcome [13],outcome [14],Potency [15],outcome [16],Potency [17],Potency [18],Potency [19],Potency [20]
O=C(O)CCC(=O)N1CCC[C@H]1C(=O)O,14% [at 38 µM],inactive,7.11% [at 38 µM],-28.5% [at 38 µM],> 46 µM,> 46 µM,inactive,inactive,inactive,inactive,inactive,inactive,inactive,inactive,,,,,,
C[C@@H]1O[C@@H](n2cc(F)c(=O)[nH]c2=O)[C@H](O)[C@@H]1O,-3.92% [at 38 µM],inactive,3.74% [at 38 µM],21.9% [at 38 µM],> 46 µM,> 46 µM,inactive,inactive,inactive,,inactive,inactive,inactive,inactive,inactive,inactive,,,,
CCCCCCCCCC[Si](C)(C)CCC(=O)N[C@@H](Cc1ccc(C)cc1)c1ccccc1,20.2% [at 38 µM],31.6 µM (active),-7.96% [at 38 µM],-5.69% [at 38 µM],> 46 µM,> 46 µM,inactive,inactive,inactive,inactive,,inactive,inactive,inactive,,inactive,,,,
O=C(O)CC[C@@H](NC(=O)c1ccccc1C(=O)O)C(=O)O,10.1% [at 38 µM],inactive,6.53% [at 38 µM],-11.8% [at 38 µM],> 46 µM,> 46 µM,inactive,inactive,inactive,,inactive,inactive,inactive,inactive,,inactive,inactive,,,
C[C@H](O)[C@H](O)[C@@H]1CNc2nc(N)[nH]c(=O)c2N1,7.68% [at 38 µM],inactive,7.39% [at 38 µM],18.8% [at 38 µM],> 46 µM,> 46 µM,inactive,inactive,inactive,,inactive,inactive,inactive,inactive,,,,inactive,,
CCCCCCCCCCCCCCC/C=C\[C@H](O)[C@@H](NC(=O)CCCCCCCCCCCCC)OC (tested in a mixture with another compound),15.5% [at 38 µM],inactive,13% [at 38 µM],-20.2% [at 38 µM],> 46 µM,> 46 µM,inactive,inactive,inactive,,inactive,inactive,inactive,inactive,,,inactive,inactive,,
CC1=C(C(=O)O)N2C(=O)[C@@H](NC(=O)[C@@H](N)C3=CCC=CC3)[C@@H]2SC1,0.806% [at 38 µM],inactive,1.78% [at 38 µM],-5.32% [at 38 µM],> 46 µM,> 46 µM,inactive,inactive,inactive,inactive,inactive,inactive,inactive,inactive,,,inactive,,inactive,inactive
N[C@H](CCCC(=O)O)C(=O)O,3.41% [at 38 µM],inactive,7.48% [at 38 µM],-3.61% [at 38 µM],> 46 µM,> 46 µM,inactive,inactive,inactive,,inactive,inactive,inactive,inactive,,inactive,inactive,inactive,,
O=C1O/C(=C\Br)CC[C@@H]1c1cccc2ccccc12,-0.931% [at 38 µM],inactive,-0.824% [at 38 µM],4.17% [at 38 µM],> 46 µM,> 46 µM,inactive,inactive,inactive,,,inactive,,inactive,,inactive,inactive,inactive,inactive,
NCC[C@H]1CCC[C@H](CCN)N1,2.44% [at 38 µM],inactive,2.27% [at 38 µM],-5.59% [at 38 µM],> 46 µM,> 46 µM,inactive,inactive,inactive,,inactive,inactive,inactive,inactive,inactive,inactive,inactive,,,
